MLLE-PAM2 inh: blocks PAM2 peptide binding to the PABP1 MLLE domain; P11940; GST-MLLE / FITC-PAM2 fluorescence polarization; inhibition, % at 20 µM; 360,000 tested, 0.36% active; in the data active means inhibition above about 35%, passing the limit was not always enough
Target sequence (P11940 whole entry, looked up, the tested form may be a part): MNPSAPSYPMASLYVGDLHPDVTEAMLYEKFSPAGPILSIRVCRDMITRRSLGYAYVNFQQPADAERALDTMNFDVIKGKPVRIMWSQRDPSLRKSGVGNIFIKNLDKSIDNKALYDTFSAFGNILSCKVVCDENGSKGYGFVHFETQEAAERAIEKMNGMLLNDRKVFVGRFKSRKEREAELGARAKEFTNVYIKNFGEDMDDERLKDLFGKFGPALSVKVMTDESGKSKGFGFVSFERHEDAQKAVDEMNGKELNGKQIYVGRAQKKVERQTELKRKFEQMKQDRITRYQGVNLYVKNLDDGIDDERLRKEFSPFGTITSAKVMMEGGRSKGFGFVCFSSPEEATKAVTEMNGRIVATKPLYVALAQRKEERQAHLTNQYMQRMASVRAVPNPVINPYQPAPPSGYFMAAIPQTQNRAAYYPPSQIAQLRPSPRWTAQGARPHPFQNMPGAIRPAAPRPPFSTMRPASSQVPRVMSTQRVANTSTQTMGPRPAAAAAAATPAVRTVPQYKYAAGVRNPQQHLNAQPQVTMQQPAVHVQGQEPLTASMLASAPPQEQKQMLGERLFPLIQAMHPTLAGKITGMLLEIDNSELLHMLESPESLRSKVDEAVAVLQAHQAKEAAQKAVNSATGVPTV
PERK inhibitor: inhibitors of human PERK kinase. CHO PERK-DD fusion, SEAP luminescence translation reporter. inhibition, % at 5.6 µM. Q9NZJ5. 220,000 tested, 0.17% active;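 active means inhibition above the mean inhibition of all tested compounds plus 3 SD, set separately per screening campaign, cut at about 2.9% in these data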;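 further: PERK kinase domain activated by AP20187 dimerizer at 100 nM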
eIF4H FP inh: inhibitors of RNA binding by human eIF4H; 290,000 tested, 0.94% active; inhibition, % at 35 µM; Q15056; eIF4H fluorescence polarization binding assay;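 further: calls also rest on retests at 20 µM and on dose response follow-up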
eIF4E-4G inh: blocks eIF4E binding to eIF4G. TR-FRET eIF4E-eIF4GI(517-606) binding, 2 h. inhibition, % at 21.7 µM. 220,000 tested, 0.37% active. P63073+Q04637;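 active means inhibition above about 30%, limit read from the data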
PABP polyA inh: PABP-poly(A) binding inhibition; 290,000 tested, 1% active; P11940; PABP-poly(A) RNA binding, fluorescence polarization; inhibition, % at 35 µM;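 further: calls also rest on retests at 20 µM and on dose response follow-up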
A number is an active result; [ ] = another dose, or the depositor's remark. Hits are enriched below; roughly 1.6% of the tested compounds scored in any of these assays. Unless noted, how the calls were made is not given here.

How did COc1cc(C(=S)N2CCCCC2)ccc1O do in these assays?
MLLE-PAM2 inh: 38.1; PERK inhibitor: inactive; eIF4H FP inh: inactive; eIF4E-4G inh: inactive; PABP polyA inh: inactive

Results for O=C(O)c1cccc(N2C(=O)C=CC2=O)c1 ?
MLLE-PAM2 inh: inactive

Results for CS(=O)(=O)N1N=C(c2ccco2)CC1c1ccccc1 (stereo not drawn) ?
MLLE-PAM2 inh: inactive; PERK inhibitor: inactive; eIF4H FP inh: inactive; eIF4E-4G inh: inactive; PABP polyA inh: inactive

Results for CC(C)c1ccc(S(=O)(=O)Nc2ccc(-n3cnnn3)cc2)cc1 ?
MLLE-PAM2 inh: inactive

How did CCOc1ccc(NCc2cc3cc(OC)ccc3[nH]c2=O)cc1 do in these assays?
MLLE-PAM2 inh: inactive; PERK inhibitor: inactive; eIF4H FP inh: 35; eIF4E-4G inh: inactive; PABP polyA inh: 57

Results for Cc1ccc(S(=O)(=O)/N=C2/C=C(Sc3ncn[nH]3)C(=O)c3ccccc32)cc1 ?
MLLE-PAM2 inh: 50.3; PERK inhibitor: inactive; eIF4H FP inh: inactive; eIF4E-4G inh: 33.8[fluorescence artefact?]; PABP polyA inh: inactive

Results for COc1ccc2c(CC(=O)OCc3nc4ccsc4c(=O)[nH]3)coc2c1 ?
MLLE-PAM2 inh: inactive

Results for COc1ccc(NS(=O)(=O)c2ccc(-c3coc(C)n3)cc2)cc1OC ?
MLLE-PAM2 inh: inactive

What do the screens show for `COc1ccc(NC(=O)CSc2nnc(-c3ccco3)c(-c3ccco3)n2)cc1OC`?
MLLE-PAM2 inh: inactive; eIF4H FP inh: 64.1; PABP polyA inh: inactive

What do the screens show for `O=C(N/N=C/c1ccc([N+](=O)[O-])o1)c1cn2ccc3ccccc3c2n1`?
MLLE-PAM2 inh: inactive; PERK inhibitor: inactive; eIF4H FP inh: 82; eIF4E-4G inh: inactive; PABP polyA inh: 69

How did CCN1C(=O)/C(=C2/SC(C)=C(C)N2CC)SC1=S do in these assays?
MLLE-PAM2 inh: 52; PERK inhibitor: inactive; eIF4H FP inh: inactive; eIF4E-4G inh: inactive; PABP polyA inh: inactive

How did O=C(CCc1ccccc1)NNC(=O)c1cccc(F)c1 do in these assays?
MLLE-PAM2 inh: inactive; PERK inhibitor: inactive; eIF4H FP inh: inactive; eIF4E-4G inh: inactive; PABP polyA inh: inactive

How did CCc1ccc(Nc2nnc(SCC(=O)Nc3cccnc3Cl)s2)cc1 do in these assays?
MLLE-PAM2 inh: inactive; PERK inhibitor: inactive; eIF4H FP inh: inactive; eIF4E-4G inh: inactive; PABP polyA inh: inactive

How did C[C@@H]1CN=C2N(CCNC(=O)CCC3CCCCC3)[C@H](Cc3ccc(O)cc3)CN21 do in these assays?
MLLE-PAM2 inh: inactive; PERK inhibitor: inactive; eIF4H FP inh: inactive; eIF4E-4G inh: inactive; PABP polyA inh: inactive

What do the screens show for `O=C1CCCC(O)=C1Sc1ccccc1C(=O)O`?
MLLE-PAM2 inh: inactive; PERK inhibitor: inactive; eIF4H FP inh: 86.8; eIF4E-4G inh: inactive; PABP polyA inh: inactive

How did CCCOC(=O)Nc1nc2ccccc2o1 do in these assays?
MLLE-PAM2 inh: inactive; PERK inhibitor: inactive; eIF4H FP inh: 72; eIF4E-4G inh: inactive; PABP polyA inh: 52

How did O=C(CSc1nc2sccc2c(=O)[nH]1)N1CCN(c2ccccc2)CC1 do in these assays?
MLLE-PAM2 inh: inactive; eIF4H FP inh: inactive; PABP polyA inh: 41.1

How did CN1CC=C2C(C#N)=C(N)C(C#N)(C#N)[C@H](c3ccoc3)[C@H]2C1 do in these assays?
MLLE-PAM2 inh: inactive; PERK inhibitor: inactive; eIF4H FP inh: inconclusive; eIF4E-4G inh: inactive; PABP polyA inh: inconclusive

Results for O=C1/C(=C\c2ccc(O)cc2)SC(=S)N1/N=C/c1ccc(O)cc1 ?
MLLE-PAM2 inh: inactive; PERK inhibitor: inactive; eIF4H FP inh: 83; eIF4E-4G inh: inactive; PABP polyA inh: 53

How did Cc1cccc(C)c1NC(=O)CN1CCN(C(=O)c2cc(C3CC3)nn2-c2ccccc2)CC1 do in these assays?
MLLE-PAM2 inh: inactive

How did COC(=O)c1c(C(=O)NCc2ccccc2)ncn1CC(O)COc1ccccc1 (stereo not drawn) do in these assays?
MLLE-PAM2 inh: inactive; PERK inhibitor: inactive; eIF4H FP inh: inactive; eIF4E-4G inh: inactive; PABP polyA inh: inactive

What do the screens show for `CCn1c(C)cc(=S)c2ccccc21`?
MLLE-PAM2 inh: 40; PERK inhibitor: inactive; eIF4H FP inh: inactive; eIF4E-4G inh: inactive; PABP polyA inh: inactive

How did CC(=Nc1cccc(C)c1)c1sc2ccccc2c1O do in these assays?
MLLE-PAM2 inh: inactive; PERK inhibitor: inactive; eIF4H FP inh: inactive; eIF4E-4G inh: inactive; PABP polyA inh: inactive

How did O=C1NC(=O)/C(=C\c2ccc(OCc3cnc(Cl)s3)cc2)S1 do in these assays?
MLLE-PAM2 inh: inactive; PERK inhibitor: inactive; eIF4H FP inh: inactive; eIF4E-4G inh: inactive; PABP polyA inh: inactive

What do the screens show for `Cc1ccccc1N=Cc1c(O)n(-c2nccs2)c(=O)c2ccccc12`?
MLLE-PAM2 inh: inactive; PERK inhibitor: inactive; eIF4H FP inh: inactive; eIF4E-4G inh: inactive; PABP polyA inh: inactive
